From PubChem BioAssay (NCI) come the findings set out here.

Some test systems named below: NCI-H23 lung; NCI-H226 lung; NCI-H322M lung; HOP-62 NSCLC; NCI-H460 lung; NCI-H522 lung; A549/ATCC NSCLC; 786-0 renal; COLO 205 colon; DU-145 prostate; K-562 leukemia; MALME-3M melanoma; MDA-MB-231 breast; RXF 393 renal; SF-268 CNS; SF-295 CNS; SF-539 CNS; UACC-257 melanoma; M14 melanoma.
Common to all, as to test: NCI-60 one-dose screen, 48 h (100 = growth as untreated, 0 = no growth, -100 = all killed)
Common to all, as to conditions: 10 µM unless noted

About 83,000 compounds went through this panel and 20% of them were active in at least one assay; those are over-represented in the sample as a whole.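 The endpoint reported here, percent growth, reads 100 for growth as untreated, 0 for no net growth and -100 for all cells dead.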 A number with no mark means an inactive call. Activity calls are given as the source filed them. How the source made its calls: active means growth percent below 10; inactive means the rest.

In the case of `Cc1c(N)ccc(-c2ccc(N)c(C)c2S(=O)(=O)O)c1S(=O)(=O)O`, the growth in the assay on NCI-H23 lung was 98%; in the assay with NCI-H226 lung, 111%; in the assay on NCI-H322M lung it was 108%; in the assay with HOP-62 NSCLC it was 107%; in the assay on NCI-H460 lung, 112%; with NCI-H522 lung, 101%. The growth in the assay on A549/ATCC NSCLC was 117%; in the assay with 786-0 renal, 106%; in the assay with COLO 205 colon, 111%; with DU-145 prostate, 111%; with K-562 leukemia it was 101%; in the assay with MALME-3M melanoma, 127%. The growth is 109% in the assay with MDA-MB-231 breast; 118% in the assay on RXF 393 renal; 109% in the assay with SF-268 CNS; 117% in the assay on SF-295 CNS; 126% in the assay on SF-539 CNS; 115% in the assay with UACC-257 melanoma. In addition, the growth with M14 melanoma was 108%.

As to `COc1cc2c(Oc3ccc(NC(=O)C4(C(=O)Nc5ccc(F)cc5)CC4)cc3F)ccnc2cc1OCCCN1CCOCC1`, the growth in the assay on NCI-H23 lung is 10.1%; in the assay with NCI-H226 lung, 12.3%; with NCI-H322M lung it was -1.77% (active); with HOP-62 NSCLC, -13.5% (active); in the assay with NCI-H460 lung, -40.8% (active); with NCI-H522 lung, -57% (active). The growth with A549/ATCC NSCLC is -77.1% (active); with 786-0 renal, -75.7% (active); in the assay on COLO 205 colon it was -71.3% (active); in the assay on DU-145 prostate, 16.4%; in the assay with K-562 leukemia, -12.1% (active); in the assay with MALME-3M melanoma, -71.6% (active). The growth with MDA-MB-231 breast was -60.3% (active); with RXF 393 renal, -94.5% (active); in the assay on SF-268 CNS it was 11.6%; in the assay on SF-295 CNS, -82.9% (active); with SF-539 CNS, -90.5% (active); in the assay on UACC-257 melanoma, -85.3% (active). For the same molecule, the growth in the assay on M14 melanoma was -65.9% (active).

For `CCc1cc2c(cc1N1CCC(N3CCOCC3)CC1)C(C)(C)c1[nH]c3cc(C#N)ccc3c1C2=O`, the growth with NCI-H23 lung was 14.5%; in the assay on NCI-H226 lung, -35% (active); in the assay with NCI-H322M lung, -12.5% (active); in the assay with HOP-62 NSCLC it was -61.7% (active); in the assay on NCI-H460 lung, 1.34% (active); in the assay on NCI-H522 lung, -38.5% (active). Also, the growth in the assay on A549/ATCC NSCLC was 7.92% (active); in the assay with 786-0 renal it was -45.7% (active); with COLO 205 colon it was -42.5% (active); in the assay with DU-145 prostate it was 10.1%; with K-562 leukemia, 2.08% (active); in the assay on MALME-3M melanoma, -27.4% (active). Besides, the growth with MDA-MB-231 breast was -7.59% (active); with RXF 393 renal it was -1.05% (active); in the assay with SF-268 CNS, -2.19% (active); with SF-295 CNS it was -3.18% (active); with SF-539 CNS, -71.8% (active); with UACC-257 melanoma, -20% (active). For the same molecule, the growth in the assay on M14 melanoma is -26.1% (active).

On to `N#CCNC(=O)c1ccc(-c2ccnc(Nc3ccc(N4CCOCC4)cc3)n2)cc1`, for which the growth was 29.6% in the assay with NCI-H23 lung; -3.52% (active) with NCI-H226 lung; 39.2% with NCI-H322M lung; 4.27% (active) with HOP-62 NSCLC; 6.81% (active) in the assay with NCI-H460 lung; 4.57% (active) with NCI-H522 lung. Also, the growth is 13.4% with A549/ATCC NSCLC; 4.83% (active) in the assay with 786-0 renal; 18.6% with DU-145 prostate; 26.9% in the assay with K-562 leukemia; 33.2% in the assay with MALME-3M melanoma; 19.8% with MDA-MB-231 breast. In addition, the growth in the assay with RXF 393 renal was -62.8% (active); with SF-268 CNS it was 22.1%; in the assay on SF-295 CNS it was 49.5%; with SF-539 CNS it was -9.39% (active); in the assay with UACC-257 melanoma, 31.1%; in the assay on M14 melanoma, 44%.

`Cc1nn(-c2ccccc2)c2c1N=c1s/c(=C\c3cn(-c4ccccc4)nc3-c3ccc(Cl)cc3)c(=O)n1C(C)N2` (stereo unspecified): the growth in the assay with NCI-H23 lung was 79.4%; in the assay with NCI-H226 lung it was 93.2%; in the assay with NCI-H322M lung, 113%; in the assay with HOP-62 NSCLC, 102%; in the assay on NCI-H460 lung, 93%; in the assay on NCI-H522 lung it was 10.2%. Also, the growth in the assay with A549/ATCC NSCLC was 87.8%; in the assay with 786-0 renal it was 77.1%; in the assay with COLO 205 colon, 99.2%; in the assay on DU-145 prostate it was 59.7%; in the assay on K-562 leukemia, 119%; in the assay with MALME-3M melanoma it was 124%. For the same molecule, the growth is 78.5% in the assay on MDA-MB-231 breast; 114% in the assay on RXF 393 renal; 91% with SF-268 CNS; 116% in the assay with SF-295 CNS; 85.6% with SF-539 CNS; 111% in the assay on UACC-257 melanoma. Also, in the assay on M14 melanoma, the growth is 107%.

In the case of `CCOC(=O)C1=C(C)N=C2Sc3cc(OC(F)(F)F)ccc3N2[C@H]1c1ccccn1`, the growth is 48.8% in the assay on NCI-H23 lung; 57.6% in the assay with NCI-H226 lung; 50.2% with NCI-H322M lung; 47.6% in the assay on HOP-62 NSCLC; 15.2% with NCI-H460 lung; 48.5% in the assay on NCI-H522 lung. The growth in the assay on A549/ATCC NSCLC is 30.1%; with 786-0 renal, 59.1%; in the assay with COLO 205 colon, 36.7%; in the assay with DU-145 prostate, 46.5%; in the assay with K-562 leukemia it was 21.9%; in the assay with MALME-3M melanoma it was 59.1%. The growth with MDA-MB-231 breast is 53.9%; in the assay with SF-268 CNS, 47.8%; with SF-295 CNS, 22.2%; with SF-539 CNS it was 41%; with M14 melanoma it was 27.3%.

As to `CC1(C)NC(=O)c2[nH]c3c(Cl)c(Cl)ccc3c2C1C#N` (stereo unspecified), the growth was 75.8% in the assay with NCI-H23 lung; 53.9% in the assay with NCI-H226 lung; 90.5% in the assay on NCI-H322M lung; 82.5% in the assay on HOP-62 NSCLC; 88.7% in the assay on NCI-H460 lung; 67.8% in the assay with NCI-H522 lung. Further, the growth in the assay with A549/ATCC NSCLC is 80.1%; in the assay with 786-0 renal it was 82.6%; in the assay on COLO 205 colon, 92.3%; in the assay on DU-145 prostate, 92.9%; with K-562 leukemia, 69.2%; in the assay with MALME-3M melanoma, 99.7%. Also, the growth in the assay on MDA-MB-231 breast was 91.2%; in the assay with SF-268 CNS, 94.8%; with SF-295 CNS, 59.3%; with SF-539 CNS, 85.4%; with M14 melanoma, 106%.

For `COC(=O)[C@@H](OC)[C@@H]1Cc2cc3cc(OC4CC(OC5CC(O)C(O)C(C)O5)C(O)C(C)O4)c(C)c(O)c3c(O)c2C(=O)[C@H]1OC1CC(OC2CC(OC3CC(C)(O)C(O)C(C)O3)C(O)C(C)O2)C(O)C(C)O1` (stereo partly specified), the growth in the assay on NCI-H23 lung is -47.3% (active); with NCI-H226 lung it was -41.9% (active); in the assay on NCI-H322M lung, 12.3%; in the assay with HOP-62 NSCLC, 6.33% (active); with NCI-H460 lung, 4.95% (active); in the assay on NCI-H522 lung, -30.3% (active). Besides, the growth in the assay with A549/ATCC NSCLC was 8.71% (active); in the assay on 786-0 renal it was 9.07% (active); in the assay with DU-145 prostate, 10.2%; in the assay on K-562 leukemia it was 4.16% (active); in the assay with MALME-3M melanoma, -58% (active); with MDA-MB-231 breast it was -8.44% (active). Also, the growth in the assay with RXF 393 renal is -73% (active); in the assay with SF-268 CNS it was 3.86% (active); with SF-295 CNS, -10.6% (active); with SF-539 CNS it was -41.6% (active); in the assay on UACC-257 melanoma, -11.2% (active); in the assay on M14 melanoma it was -71.5% (active).
